Screening data: PubChem, The Scripps Research Institute Molecular Screening Center
GPR151 ag: activators of human GPR151, primary screen, cell-based, PathHunter beta-arrestin, luminescence | hit rate 1% among 650,000 | G-protein coupled receptor 151 (Homo sapiens), Q8TDV0 | AID 1508602, 2020 | PathHunter beta-arrestin GPR151 cells | activation, % at 11.2 µM; in the data active = activation above about 4.9%;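 note: 0% = median of compound wells and 100% = cells with positive control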
FBW7 activator: FBW7 E3 ligase activators, primary screen, biochemical, AlphaScreen, human | F-box/WD repeat-containing protein 7 (Homo sapiens), Q969H0 | AlphaScreen FBW7–phospho-cyclin E peptide binding, activator screen | normalized activity (activation), % at 26.1 µM | hit rate 0.13% among 650,000 | AID 1259310, 2017; in the data active = normalized activity above about 1.9%;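 note: purified mutant Fbw7 with reduced substrate affinity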
MITF primary: MITF inhibitors, primary screen, biochemical, AlphaScreen, human. AlphaScreen MITF homodimerization, bead proximity signal. inhibition, % at 2.6 µM. hit rate 0.91% among 650,000. AID 1259374, 2018; in the data active = inhibition above about 50%;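 note: 0% = vehicle wells with protein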
Target sequence (O75030 whole entry, looked up): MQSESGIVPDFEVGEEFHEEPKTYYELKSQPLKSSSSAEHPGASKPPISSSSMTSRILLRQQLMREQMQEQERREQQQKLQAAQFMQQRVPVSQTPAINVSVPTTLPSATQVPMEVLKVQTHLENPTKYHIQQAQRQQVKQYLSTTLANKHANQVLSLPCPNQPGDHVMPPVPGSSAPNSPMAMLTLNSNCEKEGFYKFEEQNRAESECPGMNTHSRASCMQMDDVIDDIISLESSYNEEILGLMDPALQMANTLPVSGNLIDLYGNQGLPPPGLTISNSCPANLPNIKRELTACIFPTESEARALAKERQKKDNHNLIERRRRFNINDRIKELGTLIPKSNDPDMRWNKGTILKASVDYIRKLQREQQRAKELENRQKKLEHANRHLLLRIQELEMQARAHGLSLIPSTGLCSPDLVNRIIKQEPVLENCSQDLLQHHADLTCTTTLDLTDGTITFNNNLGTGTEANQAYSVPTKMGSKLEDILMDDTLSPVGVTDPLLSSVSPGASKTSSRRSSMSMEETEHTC
TEAD-YAP inh: TEAD-YAP interaction inhibition, primary screen, TEAD-YAP interaction inhibitor project, luminescence, HEK-TIYL cells; hit rate 1.4% among 640,000; AID 1259422, 2018; TEAD-Gal4/YAP UAS-luciferase luminescence; inhibition, % at 9.12 µM; in the data active = inhibition above about 32%;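 note: 0% = median of test compound wells and 100% = reference inhibitor wells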
The depositor's hits bear a star; . = not tested or not shown; ! = a repeat was not active. A selection: hits, their analogues and other compounds. The true share with any hit is near 3.5%.

SMILES	GPR151 ag	FBW7 activator	MITF primary	TEAD-YAP inh
CC1CN(c2ncnc(N)c2[N+](=O)[O-])CC(C)O1 (centres undefined)	0	0	9	28
N#Cc1cc2c(nc1SCC(=O)N1CCOCC1)CCCCC2	0	0	-5	83*
CCc1cc(C(=O)COc2ccccc2)c(O)cc1O	1	0	-114	5
Cc1ccc(NC(=O)c2cccc(S(=O)(=O)N3CCOCC3)c2)cc1	4	0	14	-13
COc1ccc(/C(C)=N/Nc2nncc3ccccc23)cc1	-1	0	-6	33*
COc1ccc(CCNc2ncnc3[nH]ncc23)cc1	2	0	-2	25
c1ccc2c(NCCc3cnc[nH]3)c3ccccc3nc2c1	-2	0	12	77*
Cc1ccc(OCc2cc(C(=O)N(C)CCC3CCOCC3)no2)cn1	4	0	-1	39*
Cc1ccccc1C(OCCN(C)C)c1ccccc1 (centres undefined)	-2	1.9*!	-14	6
O=C(Nc1ccc(Oc2ccccc2)cc1)c1ccc(F)c(S(=O)(=O)N2CCCCC2)c1	0	0	5	37*
O=C(O)c1ccc(N=c2oc3cc(O)ccc3cc2C(=O)Nc2ccccc2)cc1	-8	0	8	-8
COc1ccccc1N1CCN(c2c(-c3ccc(C)cc3)c(=O)c2=O)CC1	4	0	-3	71*
CC(C)c1nccn1CC1CCN(C(=O)c2ccccc2Cl)CC1	0	0	9	33*
COC(=O)c1c(NC(=O)/C=C/C(=O)O)sc(C)c1-c1cc(C)ccc1C	0	0	2	42*
Cc1nnc(SCc2ccc(Cl)cc2)nc1/C=C/N(C)C	0	0	12	8
COc1ccc(/C=C/c2ccc(N)cc2)cc1	-1	0	13	41*
Cc1nc2nc(CN)nn2c(C)c1CCC(=O)Nc1cccc(C(F)(F)F)c1	1	0	-6	1
CCOc1c(C)cc(-c2ncccc2O)cc1C	-1	0	9	-4
COc1ccc(/C=C/c2ccc3ccccc3[n+]2[O-])cc1	-3	0	3	72*
O=[N+]([O-])c1ccc(Sc2n[nH]c(-c3ccncc3)n2)nc1	0	0	5	5
O=C(Cc1ccc(Cl)cc1Cl)N1CCn2c(nnc2C2CC2)C1	1	0	9	2
OCCCNc1ncnc2c1c(-c1ccccc1)cn2-c1cccc(C(F)(F)F)c1	0	1	0	-4
Cc1ccc(Oc2ccc(NC(=O)c3ccncc3)cc2)cc1C	0	0	7	36*
CCN(CC)c1ccc(/C=N/NC(=O)c2cccnc2)c(O)c1	-1	0	28	70*
CC(C)C(=O)NC(c1ccc(Cl)cc1)c1ccc2cccnc2c1O (centres undefined)	1	-2	12	85*
SMILES	GPR151 ag	FBW7 activator	MITF primary	TEAD-YAP inh
CCc1cccc(C)c1NC(=S)N(CCN1CCCCCC1)Cc1ccco1	-2	3.2*	7	7
COc1ccc2cc(CN(Cc3ccccc3)C(=O)c3ccncc3)c(=O)[nH]c2c1	1	0	-7	51*
O=c1c(C=NCCc2ccccn2)c(CSc2ccc(Cl)cc2)[nH]n1-c1nc2ccccc2s1	1	0	65*	0
CC[n+]1ccc(/C=C/c2cccc(OC)c2OC)cc1	0	0	2	34*
CCCCOc1ccc(-c2cc(C(=O)NN)c3ccccc3n2)cc1	0	0	0	-2
Nc1ccc(Nc2nc(-c3ccc(O)c(O)c3)cs2)cc1	1	0	98*	-5
Cc1ccc(S(=O)(=O)Nc2ccccc2C(=O)Nc2nc(-c3ccc(F)cc3)cs2)cc1	2	0	0	54*
O=C(Nc1nnc(-c2ccc(Cl)cc2)o1)c1cccc(C(F)(F)F)c1	0	.	.	.
Cc1ncn(-c2ccc(Nc3nccc(-c4ccc(C#N)c(N5CCCC5)c4)n3)cc2)n1	-1	0	20	30
CCOc1ccc(NC(=O)CN2C(=O)/C(=C3\SC(N4CCOCC4)=NC3=O)c3ccccc32)cc1	-1	8.4*	19	0
O=C(Nc1noc2ccccc12)c1ccco1	-5	0	17	-21
CCOc1ccc(Nc2nc(Nc3ccc(NC(C)=O)cc3)nc(C)c2[N+](=O)[O-])cc1	-1	0	-3	44*
CCOc1ccccc1NC(=O)COc1ccc(F)cc1	0	0	-3	-10
O=C(OCc1ccccc1)N1CCN2C(=O)[C@@H]3C[C@@H](O)CN3C(=O)[C@H]2C1	0	0	-7	-3
CCOc1ccc(C(=O)COC(=O)c2ccccc2[N+](=O)[O-])cc1	-1	1	5	-1
COc1cccc(/C=N/Nc2ccc(S(=O)(=O)O)cc2)c1O	1	0	21	10
Cc1ccn2c(-c3csc(Nc4ccc(S(N)(=O)=O)cc4)n3)c(C)nc2c1	-1	1	15	3
CCOc1cccc(CN2CCC(C(=O)N3CCN(c4ccccc4F)CC3)CC2)c1O	-1	0	47	8
COc1ccccc1-n1cc(C(=O)NCC(=O)N2CCCC2)c2ccccc2c1=O	-1	0	5	-12
COc1ccc(-c2ccc(N3CCN(C(=O)c4ccc(Cl)nc4)CC3)nn2)cc1	0	0	3	-2
COc1ccc(Cc2nnc(C3CCN(C(=O)Cn4cnc5ccccc54)CC3)s2)cc1	2	0	-3	54*
CCOc1ccc(/C=N/NC(=O)C(C)Nc2cccc3ccccc23)cc1O (centres undefined)	2	0	18	8
COc1ccc(NC(=O)Cn2nnc(-c3ccccc3NC(=O)c3cccs3)n2)cc1	0	0	5	-10
O=S(=O)(c1ccccc1)N1CCN(Cc2ccccc2)CC1	0	0	12	3
CCOC(=O)Nc1cccc(OCc2ccc(C#N)cc2)c1	0	1	16	-5
NC(=O)c1ccc(NS(=O)(=O)c2ccc(Cl)cc2)cc1	2	1	3	-4
CN1CCN(c2ccc(-c3nc(NCCCN4CCCC4=O)c4ncn(-c5ccsc5)c4n3)cc2)CC1	0	0	-7	35*
